Among the data in PubChem BioAssay (NCI) are growth inhibition values, retold here.

The nature of experiment [1]: NCI Yeast Anticancer Drug Screen. Data for the rad50 strain (AID 155).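 Note: 0% = growth of vehicle-only cultures of the same strain.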 To be noted: S. cerevisiae rad50 strain growth inhibition, hits give high values. The procedure, abridged: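 Yeast carrying a defined DNA repair defect were exposed to test compounds, and growth was compared with vehicle-treated controls to give percent inhibition.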
The nature of experiment [2]: NCI Yeast Anticancer Drug Screen. Data for the mec2-1 strain (AID 157). The conditions noted are these: S. cerevisiae mec2-1 strain, hits give high values. Summed up:
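Mutant yeast (mec2-1) grown with compound; growth inhibition relative to vehicle control reported.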

Experiment [3] can be described thus: NCI Yeast Anticancer Drug Screen. Data for the sgs1 mgt1 strain (AID 161).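 Note: 0% = growth of cultures given vehicle only.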 To be noted: S. cerevisiae sgs1 mgt1 strain, hits give high values. Summed up: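 Compounds are added to genetically altered yeast, and growth is compared with cultures given vehicle alone to give percent inhibition.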
The nature of experiment [4]: NCI Yeast Anticancer Drug Screen. Data for the cln2 rad14 strain (AID 165).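 Note: 0% = growth equal to vehicle treated cultures.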 The conditions noted are these: S. cerevisiae cln2 rad14 strain, hits give high values. The procedure, abridged: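 Readout is yeast growth inhibition versus vehicle-treated controls, using a strain with cln2 and rad14 alterations exposed to compound.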
A short description of experiment [5]: NCI Yeast Anticancer Drug Screen. Data for the bub3 strain (AID 167). To be noted: S. cerevisiae bub3 mutant strain, hits give high values. The procedure, abridged:
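Compounds were applied to a genetically altered yeast strain carrying a cell-cycle control defect. Growth inhibition was scored against vehicle-treated controls.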

The nature of experiment [6]: NCI Yeast Anticancer Drug Screen. Data for the mlh1 rad18 strain (AID 175). The conditions noted are these: S. cerevisiae mlh1 rad18 strain growth inhibition, hits give high values. The procedure, abridged: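 Genetically defined yeast (DNA repair-deficient) exposed to compounds; growth inhibition determined relative to vehicle.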
Where [7] appears, read: at 5.0 µM (retest, dose inferred, filed as 0.5).
Where [8] appears, read: at 50.0 µM (retest, dose inferred, filed as 5.0).

Compounds without any hit were thinned out: in the full panel of roughly 79,000, 15% have a hit. Values without a mark were called inactive. Activity calls are given as the source filed them. Cut-off read from the data, not from the text of the source: active = growth inhibition above about 70%; inactive = the rest.

`COC(=O)C1=C(C(=O)OC)C2C(C)=CC(C)=CN2C(C(=O)OC)=C1C(=O)OC` (configuration not stated): the growth inhibition in experiment [1] (setting [7]) is -1%; in experiment [1] (setting [8]), -7%; in experiment [1] (at 50.0 µM), 11.2%; in experiment [2] (setting [7]), 0%; in experiment [2] (setting [8]) it was 2%; in experiment [2] (at 50.0 µM), 5.8%. Besides, the growth inhibition in experiment [3] (setting [7]) is -10%; in experiment [3] (setting [8]), 4%; in experiment [3] (at 50.0 µM), 2.3%; in experiment [4] (setting [7]), -2%; in experiment [4] (setting [8]), -5%; in experiment [4] (at 50.0 µM) it was 74.3% (active). The growth inhibition in experiment [5] (setting [7]) is 2%; in experiment [5] (setting [8]) it was -3%; in experiment [5] (at 50.0 µM), -6.7%; in experiment [6] (setting [7]), -4%; in experiment [6] (setting [8]), -4%; in experiment [6] (at 50.0 µM), 25.4%.

As to `CN(C)S(=O)(=O)c1cc(Cl)ccc1NN`, the growth inhibition in experiment [1] (setting [7]) was -114%; in experiment [1] (setting [8]) it was -20%; in experiment [1] (at 50.0 µM), 59.6%; in experiment [2] (setting [7]), -44%; in experiment [2] (setting [8]), -41%; in experiment [2] (at 50.0 µM) it was 36.9%. In addition, the growth inhibition is -56% in experiment [3] (setting [7]); -21% in experiment [3] (setting [8]); 44% in experiment [3] (at 50.0 µM); -41% in experiment [4] (setting [7]); -22% in experiment [4] (setting [8]); 19.2% in experiment [4] (at 50.0 µM). The growth inhibition in experiment [5] (setting [7]) was -71%; in experiment [5] (setting [8]), -14%; in experiment [5] (at 50.0 µM) it was 78.4% (active); in experiment [6] (setting [7]) it was -119%; in experiment [6] (setting [8]), -32%; in experiment [6] (at 50.0 µM) it was 48.6%.

Consider `CCCCCN(CCCCC)CC(O)c1cccc2cc(Cl)ccc12` (configuration not stated), for which the growth inhibition in experiment [1] (setting [7]) was -1%; in experiment [1] (setting [8]), 98% (active); in experiment [1] (at 50.0 µM) it was 99.5% (active); in experiment [2] (setting [7]), -1%; in experiment [2] (setting [8]), 98% (active); in experiment [2] (at 50.0 µM) it was 99.7% (active). The growth inhibition is 4% in experiment [3] (setting [7]); 99% (active) in experiment [3] (setting [8]); 99.6% (active) in experiment [3] (at 50.0 µM); -4% in experiment [4] (setting [7]); 99% (active) in experiment [4] (setting [8]); 99.5% (active) in experiment [4] (at 50.0 µM). The growth inhibition in experiment [5] (setting [7]) was 2%; in experiment [5] (setting [8]), 99% (active); in experiment [5] (at 50.0 µM), 99.5% (active); in experiment [6] (setting [7]), 0%; in experiment [6] (setting [8]), 99% (active); in experiment [6] (at 50.0 µM) it was 99.6% (active).

For the compound `C1CCC(CCNCCC2CCCCC2)CC1`, the growth inhibition in experiment [1] (setting [7]) was -1%; in experiment [1] (setting [8]) it was 99% (active); in experiment [1] (at 50.0 µM) it was 99% (active); in experiment [2] (setting [7]) it was -15%; in experiment [2] (setting [8]), 99% (active); in experiment [2] (at 50.0 µM), 97.5% (active). Moreover, the growth inhibition in experiment [3] (setting [7]) is 25%; in experiment [3] (setting [8]), 99% (active); in experiment [3] (at 50.0 µM), 99% (active); in experiment [4] (setting [7]), -15%; in experiment [4] (setting [8]) it was 99% (active); in experiment [4] (at 50.0 µM) it was 98.7% (active). In addition, the growth inhibition is -8% in experiment [5] (setting [7]); 99% (active) in experiment [5] (setting [8]); 98.5% (active) in experiment [5] (at 50.0 µM); 8% in experiment [6] (setting [7]); 99% (active) in experiment [6] (setting [8]); 98.7% (active) in experiment [6] (at 50.0 µM).

Consider `CC(C(=O)c1ccc(Cl)cc1)C1OC(=O)C(Cl)=C1Cl` (configuration not stated), for which the growth inhibition in experiment [1] (setting [7]) is 43%; in experiment [1] (setting [8]) it was 54%; in experiment [1] (at 50.0 µM), 90.8% (active); in experiment [2] (setting [7]) it was 37%; in experiment [2] (setting [8]), 51%; in experiment [2] (at 50.0 µM) it was 93.4% (active). Moreover, the growth inhibition in experiment [3] (setting [7]) was 43%; in experiment [3] (setting [8]), 70% (active); in experiment [3] (at 50.0 µM) it was 92.9% (active); in experiment [4] (setting [7]), 32%; in experiment [4] (setting [8]) it was 43%; in experiment [4] (at 50.0 µM) it was 87.7% (active). The growth inhibition in experiment [5] (setting [7]) is 40%; in experiment [5] (setting [8]), 72% (active); in experiment [5] (at 50.0 µM), 91.5% (active); in experiment [6] (setting [7]) it was 56%; in experiment [6] (setting [8]), 71% (active); in experiment [6] (at 50.0 µM) it was 91.7% (active).

On to `CC1=C(C(=O)Nc2ccc([N+](=O)[O-])cc2)C(c2ccccc2F)C(C(=O)Nc2ccc([N+](=O)[O-])cc2)=C(C)N1`, for which the growth inhibition in experiment [1] (setting [7]) was 19%; in experiment [1] (setting [8]), 19%; in experiment [1] (at 50.0 µM), 56.4%; in experiment [2] (setting [7]), 5%; in experiment [2] (setting [8]), 5%; in experiment [2] (at 50.0 µM), 74.3% (active). The growth inhibition was 2% in experiment [3] (setting [7]); 2% in experiment [3] (setting [8]); 52% in experiment [3] (at 50.0 µM); 6% in experiment [4] (setting [7]); 6% in experiment [4] (setting [8]); 64% in experiment [4] (at 50.0 µM). Moreover, the growth inhibition is -1% in experiment [5] (setting [7]); -1% in experiment [5] (setting [8]); 60% in experiment [5] (at 50.0 µM); -2% in experiment [6] (setting [7]); -2% in experiment [6] (setting [8]); 28.1% in experiment [6] (at 50.0 µM).

On to `O=C(Nc1ccccc1Cl)c1ccc(Cl)c(Cl)c1`, for which the growth inhibition in experiment [1] (setting [7]) is 4%; in experiment [1] (setting [8]), 0%; in experiment [1] (at 50.0 µM), -0.85%; in experiment [2] (setting [7]), 4%; in experiment [2] (setting [8]), 2%; in experiment [2] (at 50.0 µM), 1%. Also, the growth inhibition in experiment [3] (setting [7]) was 1%; in experiment [3] (setting [8]), 1%; in experiment [3] (at 50.0 µM), 10.2%; in experiment [4] (setting [7]), 2%; in experiment [4] (setting [8]) it was -2%; in experiment [4] (at 50.0 µM), 29.6%. The growth inhibition in experiment [5] (setting [7]) is 1%; in experiment [5] (setting [8]) it was -3%; in experiment [5] (at 50.0 µM) it was 2.2%; in experiment [6] (setting [7]), -1%; in experiment [6] (setting [8]) it was 1%; in experiment [6] (at 50.0 µM), -18.2%.

As to `CN(C)CC(C)(CN(C)C)C(=O)/C=C/c1ccc(Cl)c(Cl)c1`, the growth inhibition in experiment [1] (setting [7]) is 27%; in experiment [1] (setting [8]), 98% (active); in experiment [1] (at 50.0 µM) it was 99.7% (active); in experiment [2] (setting [7]), 18%; in experiment [2] (setting [8]) it was 99% (active); in experiment [2] (at 50.0 µM) it was 99.8% (active). For the same compound, the growth inhibition in experiment [3] (setting [7]) was 38%; in experiment [3] (setting [8]) it was 98% (active); in experiment [3] (at 50.0 µM) it was 99.8% (active); in experiment [4] (setting [7]), 13%; in experiment [4] (setting [8]) it was 99% (active); in experiment [4] (at 50.0 µM) it was 99% (active). For the same compound, the growth inhibition is 12% in experiment [5] (setting [7]); 100% (active) in experiment [5] (setting [8]); 99.5% (active) in experiment [5] (at 50.0 µM); 41% in experiment [6] (setting [7]); 99% (active) in experiment [6] (setting [8]); 99.6% (active) in experiment [6] (at 50.0 µM).

On to `COc1ccc(C(=O)CC(=O)c2ccccc2)cc1`, for which the growth inhibition in experiment [1] (setting [7]) was 1%; in experiment [1] (setting [8]), 99% (active); in experiment [1] (at 50.0 µM) it was -6.2%; in experiment [2] (setting [7]), -1%; in experiment [2] (setting [8]) it was 99% (active); in experiment [2] (at 50.0 µM), 17.8%. Further, the growth inhibition in experiment [3] (setting [7]) was 2%; in experiment [3] (setting [8]) it was 99% (active); in experiment [3] (at 50.0 µM) it was 20.4%; in experiment [4] (setting [7]), -15%; in experiment [4] (setting [8]) it was 99% (active); in experiment [4] (at 50.0 µM), -17.3%. In addition, the growth inhibition was 24% in experiment [5] (setting [7]); 99% (active) in experiment [5] (setting [8]); 80% (active) in experiment [5] (at 50.0 µM); 0% in experiment [6] (setting [7]); 99% (active) in experiment [6] (setting [8]); 14.1% in experiment [6] (at 50.0 µM).
